# Test results: PubChem BioAssay
# Values without a mark were called inactive. The rule behind the calls is not given here.
# Target: Pantothenate synthetase (Mycobacterium tuberculosis (strain ATCC 25618 / H37Rv)) (UniProt P9WIL5)
# Test: Recombinant Mtb pantothenate synthetase (PanC) inhibitors, coupled enzyme, confirmatory (AID 375);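 note: 0% = full reaction with vehicle and 100% = no enzyme background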
# Conditions: coupled enzyme assay; at 10 µM, hits give high values
# Sequence of Pantothenate synthetase (Mycobacterium tuberculosis (strain ATCC 25618 / H37Rv)) (P9WIL5 whole entry, looked up): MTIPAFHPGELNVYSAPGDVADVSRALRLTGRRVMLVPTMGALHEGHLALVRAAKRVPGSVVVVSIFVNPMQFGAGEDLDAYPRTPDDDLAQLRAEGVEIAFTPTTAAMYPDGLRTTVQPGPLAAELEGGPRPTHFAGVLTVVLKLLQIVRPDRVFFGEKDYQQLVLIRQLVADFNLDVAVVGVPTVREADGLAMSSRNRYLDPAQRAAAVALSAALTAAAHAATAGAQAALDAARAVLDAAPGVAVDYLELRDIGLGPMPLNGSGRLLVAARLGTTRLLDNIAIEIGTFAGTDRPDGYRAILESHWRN
row,SMILES,inhibition [%]
1,Cc1ccc(Cn2c(C)nc3c(c2=O)c2nc4ccccc4nc2n3Cc2ccco2)cc1,0
2,Cc1ccnc(SCCn2c(N3CCN(Cc4ccccc4)CC3)nc3c2c(=O)[nH]c(=O)n3C)n1,0
3,N/C(Cn1nnc(-c2ccccc2)n1)=N\O,3
4,O=C(Nc1cccc(F)c1)C1C2C=CC3(CN(CCCN4CCOCC4)C(=O)C13)O2 (stereo not given),0
5,COc1cccc(C2CC(=O)Nc3cc4c(cc32)OCCO4)c1OC(C)C (stereo not given),1
6,COc1ccccc1C(=O)N1CCN(CCc2ccccc2)CC1,6
7,Cc1cc(O)c(-c2cc(C(=O)Nc3ccc(S(=O)(=O)N4CCOCC4)cc3)[nH]n2)cc1C,0
8,CC1(C)NC(=O)N(CC(O)CN(Cc2ccccc2)Cc2ccccc2)C1=O (stereo not given),0
9,COc1ccccc1NC(=O)c1oc2ccccc2c1NC(=O)c1cc(OC)c(OC)c(OC)c1,0
10,Cc1ccccc1OCCN1C(=O)NC2(CCc3ccccc32)C1=O (stereo not given),8
11,Cc1noc(/C=C/N(C)C)c1S(=O)(=O)N1CCCC(C(=O)NCCC2=CCCCC2)C1 (stereo not given),0
12,N#Cc1nc(-c2ccco2)oc1NCCc1ccccc1,0
13,c1ccc(-n2c(Sc3cnccn3)nnc2-c2cccs2)cc1,0
14,O=C(CCN1C(=O)c2ccccc2C1=O)N1CCN(C(=O)c2ccccc2)CC1,0
15,COCCn1nnnc1C(C(C)C)N(Cc1cccnc1)Cc1ccccc1Cl (stereo not given),2
16,Cc1ccc(N2CCN(c3ccc(C)cc3)C(CC(=O)O)C2=O)cc1 (stereo not given),7
17,CCCCNC(=O)C(C#N)c1nc2ccccc2nc1N1CCCC1 (stereo not given),0
18,COc1cccc(-c2cc(C(=O)N3CCc4ccccc4C3)no2)c1,10
19,CCCCn1c(CN2CCN(c3ccccc3)CC2)nc2c1c(=O)n(C)c(=O)n2C,0
20,Cc1cccc(Cn2c(SCC(=O)Nc3ccccc3)nc3c2c(=O)[nH]c(=O)n3C)c1,3

row,SMILES,inhibition [%]
1,C=CCNS(=O)(=O)c1ccc2nsnc2c1,0
2,Cc1cc(C)n(-c2cc(N3CCOCC3)nc(-c3ccccc3)n2)n1,2
3,NS(=O)(=O)c1ccc(CCNC(=O)c2cccnc2)cc1,1
4,CN1C(=O)NC(NC(=O)C2CCCCC2)(C(F)(F)F)C1=O (stereo not given),0
5,CN/C(=C/[N+](=O)[O-])NCCSCc1ccc(CN(C)C)o1,4
6,CCCCCn1c(CN(C)Cc2ccccc2)nc2c1c(=O)n(C)c(=O)n2C,1
7,COc1ccc(-c2nnc(SCCC(=O)O)n2-c2ccccc2)cc1,0
8,O=C(CCCCC(=O)NCc1cccs1)NCc1cccs1,8
9,CCCCSCCCNC(=O)CS(=O)Cc1nc(-c2cccc(C)c2)oc1C (stereo not given),6
10,Cc1cc(NCCN(C)C)n2nc(-c3cccs3)cc2n1,0
11,CC1CCN(CCCNC(=O)c2coc3nc4ccccc4nc23)CC1,1
12,CC(C)(C)N=C1NC(=NC(C)(C)C)c2ccccc21,0
13,CN(CC(=O)Nc1ccncc1)S(=O)(=O)c1ccccc1,10
14,O=C(CSc1ccc(-c2ccccc2)nn1)N1CCOCC1,0
15,CCOC(=O)c1ccc(COC(=O)c2cc3ccccc3oc2=O)o1,0
16,CCOC(=O)C1CCCN(c2c(Nc3ccc(C)c(C)c3)c(=O)c2=O)C1 (stereo not given),2
17,O=C(O)c1ccc(COc2c(F)c(F)cc(F)c2F)cc1,0
18,COC(=O)c1ccc(CN(c2ccccc2OC)S(=O)(=O)c2cccs2)o1,2
19,OC(CCN1CCCCC1)(c1ccccc1)C1CCCCC1 (stereo not given),0
20,COc1ccc(OC)c(-c2cc(C(=O)NCc3cccs3)no2)c1,0
